Experimental data from PubChem BioAssay AID686979 (National Center for Advancing Translational Sciences (NCATS), 2013).
Where “and” joins values, the source holds several entries; their conditions need not be identical. Equal entries are not always repeated. About 50,000 (12%) of roughly 420,000 compounds were called active. Where a call stands in place of a potency, no number is given. Another 26% or so got no clear call; they are omitted. Calls follow the shape of the dose curve; as a rule, active = well fitted inhibition curve with a large enough effect; inconclusive = small, poorly fitted or top-dose-only effect; inactive = flat fitted curve, though single readings scatter. Many of the other results were omitted from the sample, so actives are more common in it than they were. The source holds several records for some structures; these can differ, active in one and inactive in another.

Assay: qHTS for Inhibitors of human tyrosyl-DNA phosphodiesterase 1 (TDP1): qHTS in cells in presence of CPT; also: nearly all actives have a fitted effect of over 55% in size
Settings: chicken DT40 Tdp1-/-;hTDP1 cells + 20 nM CPT, ATP luminescence, 48 h; series mostly up to 46.2 µM
Procedure, shortened: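 Cell growth measured by CellTiter-Glo luminescence after a minimum 48 h, 37 C compound exposure with 20 nM CPT in Tdp1-knockout DT40 cells stably expressing hTDP1, seeded 400/well; qHTS titration format.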
Potency is read from the fitted curve at half-maximal effect.

| Structure (SMILES) | Potency |
| --- | --- |
| CC(C)c1c(O)nc(SCCOc2ccc(Cl)cc2)[nH]c1=O | inactive |
| COc1cccc(-c2cnc(OC(C)(C)C)nc2OC(C)(C)C)c1 | inactive |
| CC(C)NC(=O)C(c1ccc(F)cc1)N(C(=O)CCC(=O)Nc1ccccn1)c1ccccc1F (configuration not stated) | inactive |
| C=CCOc1ccc(/C=C/C(=O)OCC(=O)NC2CCCCCC2)cc1 | inactive |
| COc1cc(/C=N/Nc2nn3cnnc3c3ccccc23)cc(OC)c1OC | 10.3 µM (active) |
| Cc1ccc(OCCn2c(CNc3ccccc3C)nc3ccccc32)cc1 | 23.1 µM (active) |
| CCCCN(C)CCCNC(=O)CN1N=C(c2ccc(OC)cc2)CCC1=O | inactive |
| CC(C)(C)c1nnc(NC(=O)C2c3ccccc3Oc3ccccc32)s1 | 23.1 µM (active) |
| CCN1C(=O)N[C@@H](c2ccccc2)[C@H](C(C)=O)[C@H]1C | inactive |
| Cc1ccc(C)c(NC(=O)C(OC(=O)c2ccc(C)s2)c2ccccc2)c1 (configuration not stated) | inactive |
| COc1ccc(C)cc1N(C(=O)Cn1nnc(-c2ccc(C)o2)n1)C(C(=O)NC1CCCC1)c1ccncc1 (configuration not stated) | inactive |
| COc1ccc2c(c1)C(=C(C#N)C#N)C(=O)N2CCc1ccccc1 | 3.66 µM (active) |
| S=C(NCCc1ccccc1)Nc1ccccc1 | inactive |
| CC1(C2CC2)NC(=O)N(CC(=O)N2CCN(c3ccccc3F)CC2)C1=O (configuration not stated) | inactive |
| Cc1nn(C)c(C)c1C(C)NC(=O)c1ccc(OC2CCN(Cc3ccccn3)CC2)cc1 (configuration not stated) | inactive |
| CCCN(CCC)S(=O)(=O)c1ccc(C(=O)NNC(=O)c2cc(OC)c(OC)c(OC)c2)cc1 | inactive |
| O=C(CCCCCNC(=O)c1ccccc1)N/N=C/c1ccccc1 | inactive |
| Cn1cccc1C(=O)N1CCc2ccccc2C1 | inactive |
| COc1ccccc1NC(=O)COC(=O)c1ccccc1SCC(=O)N1CCCC1 | inactive |
| Cc1ccc(OCc2n[nH]c(=S)n2-c2ccccc2)cc1 | inactive |
| Cc1cccnc1C(NC(=O)C1CCN(Cc2ccc(Cl)c(Cl)c2)CC1)c1ccc(Cl)cc1 (configuration not stated) | 3.26 µM (active) |
| COc1ccccc1OCC(=O)O/N=C(\N)c1ccccn1 | inactive |
| Cc1ccc(CNC(=O)CCC(=O)N2CC(C)Sc3ccccc32)cc1 (configuration not stated) | inactive |
| CC1CC(NC(=S)N(C)C)CC(C)(C)C1 (configuration not stated) | inactive |
| CCOc1cc(CNCc2ccccn2)ccc1OCC(=O)NC(C)(C)C | inactive |
| O=C(Nn1cnnc1)c1cc(Cl)ccc1Cl | inactive |

| Structure (SMILES) | Potency |
| --- | --- |
| COc1ccc(N2CCN(C(=O)c3ccc4c(Cl)c5c(nc4c3)CCCC5)CC2)cc1 | inactive and 20.6 µM (active) |
| CC(C)OCCCNc1ncnc2c1[nH]c1ccc(F)cc12 | 2.91 µM (active) |
| N#C/C(C(=O)N1CCOCC1)=C1/SC(Cc2ccc(F)cc2)C(=O)N1c1ccccc1 (configuration not stated) | inactive |
| CCOC(=O)CC1(NC(=O)c2cc(COc3cncc(Cl)c3)on2)CCCCC1 | 23.1 µM (active) |
| C[C@H](CO)N1C[C@H](C)[C@@H](CN(C)C(=O)Nc2ccc3c(c2)OCO3)Oc2c(cccc2N(C)C)C1=O | inactive |
| Cc1c(CCOC(=O)CC23CC4CC(CC(C)(C4)C2)C3)sc[n+]1Cc1ccc([N+](=O)[O-])cc1 | 18.4 µM (active) |
| N#Cc1c(NC(=O)C2CCCO2)sc2c1CCCCC2 (configuration not stated) | inactive |
| CC(C)C(OC(=O)c1cccs1)C(=O)NC1CCCCC1 (configuration not stated) | inactive |
| CCOC(=O)C(C(=O)OCC)C(C#N)c1ccccc1 (configuration not stated) | inactive |
| CC(C)(C)C(=O)CSc1nc2ccccc2o1 | inactive |
| COc1ccc(NC(=O)C2=NNC(=O)CC2)cc1S(=O)(=O)N1CCCCC1 | inactive |
| CC(Oc1cccc(NC(=O)c2cccs2)c1)C(=O)c1ccccc1 (configuration not stated) | inactive |
| CSc1ncnc2c1ncn2CCCNCc1cccs1 | inactive |
| N#Cc1c(N)nc2c3c(sc(=N)c2c1N)NC(=O)CC3c1ccccc1Cl (configuration not stated) | inactive |
| O=C(COC(=O)c1cccnc1Cl)NC12CC3CC(CC(C3)C1)C2 | inactive |
| Cc1ccc(CN(CC(=O)NCC2CCCO2)S(=O)(=O)c2ccc(C)cc2)cc1 (configuration not stated) | inactive |
| O=C(NCc1ccccc1Cl)C1CCN(S(=O)(=O)c2cccc3nonc23)CC1 | inactive |
| S=C(NCc1ccc2c(c1)OCO2)NCc1ccco1 | inactive |
| COc1ccc(NC(=O)C(c2ccccc2)N2Cc3ccccc3C2=O)cc1 (configuration not stated) | inactive |
| CCCCN1C(=O)C(CC(=O)NCc2cccs2)CC(C(=O)N2CCOCC2)=C1C (configuration not stated) | inactive |
| CCN1C(=O)[C@H]2[C@@H](c3ccc(SC4CCCCC4)c(OC)c3)N[C@@](Cc3ccccc3)(C(=O)OC)[C@H]2C1=O | 16.4 µM (active) |
| COc1cccc(Cn2c(=O)c(CCc3ccccc3)nc3cnc(N(C)C)nc32)c1 | inactive |
| Cc1cc(C(C)(C)C)cc(C)c1N | inactive |
| N#Cc1cc([N+](=O)[O-])ccc1NC(=O)COC(=O)c1cnccn1 | inactive |
| CCN(CC(=O)Nc1ccccc1C(F)(F)F)C(=O)C1CCN(C(=O)Nc2ccccc2)CC1 | inactive |
| CCc1ccc2ncc3c(-c4ccc(C)cc4)nn(CC(=O)NCc4ccccc4)c3c2c1 | inactive |

| Structure (SMILES) | Potency |
| --- | --- |
| CCCN1CCc2nc(N3CCN(C)CC3)ncc2C1 | inactive |
| CCc1nnc(NC(=O)c2ccco2)s1 | inactive |
| CC(C)(C)c1ccc(C(=O)N2CCC(C(=O)N3CCCCC3)CC2)cc1 | inactive |
| CCCCc1nc2ccccc2c(NC(=O)CN2CCN(C)CC2)c1CCC | inactive |
| CC1(C(=O)Nc2ccc3c(c2)OCCO3)CSCC(=O)N1CCOc1ccccc1 (configuration not stated) | inactive |
| CC1=C(C(=O)N(C)C)CC(CC(=O)NCCN2CCOCC2)C(=O)N1Cc1ccccc1 (configuration not stated) | inactive |
| O=C(OCc1cc(=O)n2nc(C3CC3)sc2n1)c1ccccc1Cl | inactive |
| O=C(COc1ccc([N+](=O)[O-])cc1Cl)Nc1ccc2[nH]c(=O)[nH]c2c1 | inactive |
| Cc1cccc(NC(=S)NCc2ccc3[nH]c4c(c3c2)CCCC4)c1 | 23.1 µM (active) |
| CCOC(=O)c1ccc(N2C(=O)CC(Sc3nc(O)c(CC)c(=O)[nH]3)C2=O)cc1 (configuration not stated) | inactive |
| O=C(NC1CCN(C(=S)NCc2ccco2)CC1)c1ccc(F)cc1 | inactive |
| COc1cc(/C=C2/C(=O)NN(c3cccc(Cl)c3)C2=O)cc(Br)c1O | inactive |
| CN(C)c1ccc(C(CNS(=O)(=O)c2cc(F)ccc2F)N2CCOCC2)cc1 (configuration not stated) | inactive |
| COc1cccc(NC(=S)C(C#N)=C2N(C)c3ccccc3N2C)c1 | inactive |
| COc1cc(OC)cc(-c2nnc(N(C)C(=O)c3ccncc3)s2)c1 | inactive |
| O=C(c1cnn(-c2ccc(Cl)cc2)c1)c1ccccc1O | inactive |
| CCc1ccccc1NC(=O)c1cc(-c2ccc3c(c2)OCO3)on1 | inactive |
| O=C(CN1CCc2ccccc21)NC(c1ccccc1)c1ccccc1 | inactive |
| CC(C)(c1ccccc1)c1ccc(OCCN)cc1 | 18.4 µM (active) |
| Cc1ccc(OCCNC(=O)CNC(=O)c2ccc(C)c(C)c2)cc1 | inactive |
| Cc1cc(O)ccc1NC1=CC(=O)CC(C)(C)C1 | inactive |
| COc1ccc(C(=O)NNC(=S)NC(=O)c2ccccc2[N+](=O)[O-])cc1 | 18.4 µM (active) |
| CCOc1ccc(/C=N/Nc2nncc(-c3ccccc3)n2)cc1OC | 16.4 µM (active) |
| COc1ccc(C)cc1NC(=O)NCCCCc1ccccc1 | inactive |
| Cc1ccccc1-c1nc(NC(C)C)nc2cc(-c3ccccc3)sc12 | 16.4 µM (active) |
| CCc1ccc(N2CC(C(=O)Nc3ccc(S(=O)(=O)Nc4nccs4)cc3)CC2=O)cc1 (configuration not stated) | inactive |

| Structure (SMILES) | Potency |
| --- | --- |
| O=S(=O)(NCc1ccccc1Br)c1ccccc1Br | inactive |
| CCc1ccccc1NC(=O)CCOc1ccccc1 | inactive |
| COC(=O)c1ccc(NC(=O)c2cccc3c2C(=O)N(C2CCCCC2)C3)cc1 | inactive |
| O=C(Oc1ccccc1Cl)c1ccc(N2CCOCC2)c([N+](=O)[O-])c1 | inactive |
| COc1ccccc1NC(=O)CN1C(=O)c2ccccc2Sc2ccc(C(=O)N3CCCC3)cc21 | inactive |
| CCn1cc2nc(SCc3cccc(F)c3)n(CCc3ccccc3)c(=O)c2n1 | 16.4 µM (active) |
| CN1CCN(S(=O)(=O)c2ccc(N3CCN(c4ccccc4O)CC3)c([N+](=O)[O-])c2)CC1 | 23.1 µM (active) |
| NS(=O)(=O)c1ccc(NC(=S)N2CCCC2)cc1 | inactive |
| Cc1c(Cl)cccc1NC(=O)CCC(=O)N/N=C/c1ccco1 | inactive |
| Cc1cccc(C)c1NC(=O)NC1=CCCN1C | inactive |
| Nc1cc(=O)nc(SCc2ccccc2)n1Cc1ccco1 | inactive |
| Cc1cccc(C)c1NC(=O)CN1CCN(c2ccc(F)cc2)CC1 | 14.6 µM (active) |
| Cc1ccc(N2C(=O)CC(Sc3ncn[nH]3)C2=O)cc1 (configuration not stated) | 5.17 µM (active) |
| O=S(=O)(Nc1cccc(-n2cnnn2)c1)c1cnc(Cl)c(Cl)c1 | inactive |
| CC1(C(=O)NCc2cccc3ccccc23)CCN1Cc1ccc(-c2ccccc2)o1 (configuration not stated) | 23.1 µM (active) |
| CCOC(=O)c1c(S(=O)(=O)N2CCC(C(=O)NCc3ccccc3OC)CC2)c(C)n(C)c1C | inactive |
| Clc1ccc(-c2cccc3nccn23)cc1 | inactive |
| CCc1[nH]nc(C(=O)N2CCCC(CNS(=O)(=O)c3cccs3)C2)c1C (configuration not stated) | inactive |
| Cc1csc(=O)n1CCC(=O)OCC(=O)Nc1ccc(N2CCOCC2)cc1 | inactive |
| CN(C(=O)CSc1nnc(-c2n[nH]c3ccccc23)o1)c1ccccc1 | inactive |
| Fc1ccc(/C=N/n2c(COc3ccccc3)n[nH]c2=S)cc1 | inactive |
| CC1(C)CN(Cc2cccnc2)C(=O)[C@H]1CC(=O)Nc1ccc(Br)cc1 | inactive |
| CCOC(=O)C1=NN(c2ccc(Cl)cc2)/C(=C/C2=NCCc3cc(OC)c(OC)cc32)S1 | inactive |
| CNC(=S)Nc1ccc([N+](=O)[O-])cc1 | inactive |
